Source: PubChem BioAssay
IL1B secr inh: qHTS for Inhibitors of Inflammasome Signaling: IL-1-beta AlphaLISA Primary Screen; AID 743279, 2014; THP-1 LPS/ATP IL-1B secretion, AlphaLISA, 16 h; stronger effect = lower value; activity change, % at 57.5 µM; 4.7% of 360,000 active; in the data active means activity change below about -50%; inconclusive means mostly about -30% to -49%; further: on the % scale 0 is the no-effect control and ±100 the full control effect
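Secreted IL-1B measured by AlphaLISA bead assay after 16 h compound exposure of THP-1 cells; compounds (final up to 57.5 uM) added 1 h before LPS (250 ng/mL) and ATP (1.25 mM) stimulation; lower signal means less secretion.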
HT1080NT lethal: qHTS for induction of synthetic lethality in tumor cells producing 2HG: qHTS for the HT-1080-NT fibrosarcoma cell line. HT-1080-NT fibrosarcoma viability, CellTiter-Glo ATP luminescence, 48 h. Potency, µM (highest dose often 46.1 µM), inactives show top-dose activity, negative = less viability, most hits filed as cytotoxic. 1.6% of 360,000 active. AID 686970, 2013;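 further: NT is the 2HG producing partner of a matched IDH1 knockdown line; potency means the concentration at half of the fitted maximal effect; 0% = DMSO-treated cells and -100% = media-only wells without cells; nearly all actives have a fitted effect of over 55% in size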
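Read-out is CellTiter-Glo luminescence after 10 minutes at room temperature, following 48 hours' compound treatment of HT-1080-NT cells (750 cells/well, RPMI, 5% FBS, 37 degrees C).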
Giardia killer: Small Molecules that selectively kill Giardia lamblia: qHTS. Giardia lamblia trophozoite viability. activity change, % at 7.66 µM, hits read low. 0.15% of 340,000 active. AID 540267, 2011; in the data active means activity change below about -80%; inconclusive means between about -30% and that limit;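 further: parasites exposed to compound for two days anaerobically before the ATP read; on the % scale 0 is the no-effect control and ±100 the full control effect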
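Viability, read as ATP luminescence: trophozoites at 100 cells/well, compound added, 48 hrs anaerobic at 37 deg C, then 15-30 min room-temperature development before reading.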
HepG2 viability: qHTS for Inhibitors of TGF-b: Cytotox Counterscreen; 0.76% of 410,000 active; AID 588856, 2011; HepG2 CAGA-GFP viability, ATP luminescence, 18 h; Potency, µM (doses to about 46.1 µM), for inactives: at the highest dose activity change, negative = cytotoxicity, usual class: cytotoxic; further: potency means the concentration at half of the fitted maximal effect
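CellTiter-Glo luminescence gave cytotoxicity after 18 hours at 37 degrees C. The cells were HepG2 CAGA-GFP in 1% FBS DMEM, stimulated with 500 pg/mL TGF-beta after compound addition. %Activity was normalised to no-cell wells (complete cell-killing) and DMSO (no toxicity), and curves were fitted and classified.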
TGFb SMAD3 inh: qHTS for Inhibitors of TGF-b; Potency, µM (top dose mostly 46.1 µM), without a hit: at the top dose activity, negative = inhibition, actives largely listed as inhibitors; HepG2 CAGA-GFP TGF-b/SMAD3 reporter, GFP fluorescence, 18 h; TGF-beta stimulated, 500 pg/mL final; 1.2% of 410,000 active; further: potency means the concentration at half of the fitted maximal effect; on the % scale 0 is the no-effect control and ±100 the full control effect; nearly all actives have a fitted effect of over 65% in size
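Inhibition was scored as loss of TGF-beta-induced (500 pg/mL final, 18 hours, 37 degrees C) GFP in HEPG2 cells carrying a CAGA-GFP reporter, in DMEM with 1% FBS. Well GFP was summed per cell; Activity was normalised to unstimulated and stimulated DMSO wells, then concentration-response fitting.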
HT1080 IDH1KD tx: qHTS for induction of synthetic lethality in tumor cells producing 2HG: qHTS for the HT-1080-IDH1KD cell line. Potency, µM (series often up to 46.1 µM), for inactives: top-dose activity, negative = toxicity, actives largely listed as cytotoxic. HT-1080 IDH1 knockdown viability, ATP luminescence, 48 h. 2% of 360,000 active. AID 686971, 2013;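 further: potency means the concentration at half of the fitted maximal effect; 0% = DMSO wells and -100% = cell-free medium wells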
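Assay cells: HT-1080 with IDH1 knockdown, 750 per well, RPMI/5% FBS. Exposure: 48 h at 37 °C following 2 h pre-incubation. Read: CellTiter-Glo luminescence; fitted concentration-response, curve class assigned.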
* hit, by the source's call; ? = inconclusive; . = no result shown. Sampled rows, rich in hits. Any-hit rate of the full collection: about 6.5%. Unless noted, the call rests on the fitted dose curve; in most records, active means well fitted curve in the direction sought with a large enough effect; inconclusive means small, poorly fitted or top-dose-only effect, or another doubt; inactive means no such curve, though single readings can be large; an effect the other way counts as inactive or inconclusive.

SMILES	IL1B secr inh	HT1080NT lethal	Giardia killer	HepG2 viability	TGFb SMAD3 inh	HT1080 IDH1KD tx
CCOc1ccc2oc(C(=O)NCc3ccccc3CN3CCCC3)c(C)c2c1	-57*	?	25	-32%	-4%	?
O=C(O)C1CC=CCC1C(=O)N1CCN(c2nc(-c3ccccc3)c3ccccc3n2)CC1 (stereo unspecified)	-63*	-6%	1	-32%	-29%	-22%
OC1(c2ccc(Cl)cc2)CN(c2ccccc2)C2=[N+]1CCS2 (stereo unspecified)	-78*	-30%	10	3%	0%	?
CN(Cc1c(F)cccc1Cl)C(=O)c1cnc2ccccc2n1	22	0%	9	3%	-3%	-13%
NC(=O)c1ccc(Oc2cccc3cccnc23)c([N+](=O)[O-])c1	36	-23%	-3	7%	3%	-4%
CC(O)/C=C/c1ccc2ccccc2n1 (stereo unspecified)	-96*	?	-3	-45%	2%	11µM*
O=C(c1cccs1)N1CCN(S(=O)(=O)N2CCOCC2)CC1	16	5%	-10	8%	-6%	8%
O=C(Nc1ccc(OC(F)(F)F)cc1)Nc1cccc([N+](=O)[O-])c1	-106*	?	-1	7.9µM*	?	?
COc1cc(NS(=O)(=O)c2ccc(OC)c(C)c2C)c(OC)cc1Cl	-4	2.3µM*	-8	-15%	?	2.3µM*
O=C(COc1ccc(Cl)cc1)NCc1cn2cc(Cl)ccc2n1	-8	-11%	-1	-3%	-18%	-16%
Cc1ccc(NC(=S)N2CCCCCC2)c(C)c1	19	9%	2	-10%	-17%	9%
COc1ccc2nc(C)cc(N/N=C/c3cccc(OC)c3O)c2c1	-99*	?	-83*	-101%	?	16µM*
COc1ccc(C)cc1S(=O)(=O)n1cnc(C)c1	14	2%	-7	10%	21%	0%
O=[N+]([O-])c1ccc(O)c(-c2cc(C(F)(F)F)nc(-c3ccccc3)n2)c1	-62*	2.3µM*	-21	-42%	?	-3%
Cc1ccc(-c2cc3nn(-c4ccccc4)c(N)c3c(=O)o2)cc1	-56*	?	10	-15%	1%	-11%
COc1ccc(-c2nc(-c3ccccc3)[nH]c(=O)c2C#N)cc1	0	1%	26	23%	-10%	-9%
Cc1ccccc1OCCNc1cc(N2CC(C)NC(C)C2)ccc1[N+](=O)[O-] (stereo unspecified)	?	?	-22	-116%	?	?
COc1cccc2sc3ccc(NCCC4CCCN4C)cc3c(=O)c12 (stereo unspecified)	-70*	-17%	-2	-29%	3%	-10%
Cn1cc(CN2CCC(C(=O)NC(c3ccc(-c4ccccc4)cc3)c3cnccn3)CC2)c2ccccc21 (stereo unspecified)	0	5.2µM*	.	11µM*	?	?
O=C(Nc1ccc2c(c1)OCCO2)c1ccccc1	-25	-7%	-27	-26%	6%	-5%
S=C1Cc2ccccc2N1	-101*	4.6µM*	3	8.9µM*	5.6µM*	5.2µM*
